# High-throughput results from PubChem.
# Cruzain inh Det = inhibitors of Trypanosoma cruzi cruzain with detergent; P25779; purified cruzain, Z-FR-AMC fluorescence, 0.01% Triton; AID 1478; 0.43% of 200,000 active; Potency, µM, inactives show max response, negative = inhibition, most hits filed as inhibitors;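 further: plate controls were neutral wells for no effect and buffer without enzyme for full effect; nearly all actives have a fitted effect of over 40% in size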
# Target sequence (P25779 123-467 limits assumed): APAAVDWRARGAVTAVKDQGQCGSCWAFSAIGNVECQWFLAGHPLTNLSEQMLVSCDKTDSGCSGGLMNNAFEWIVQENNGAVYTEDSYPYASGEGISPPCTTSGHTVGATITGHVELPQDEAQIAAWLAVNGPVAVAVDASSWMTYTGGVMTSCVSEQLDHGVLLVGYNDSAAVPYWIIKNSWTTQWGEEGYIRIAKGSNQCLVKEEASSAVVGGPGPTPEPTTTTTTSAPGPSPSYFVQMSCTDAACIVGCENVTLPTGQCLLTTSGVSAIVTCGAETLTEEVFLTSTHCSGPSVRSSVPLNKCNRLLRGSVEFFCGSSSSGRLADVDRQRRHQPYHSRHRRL
#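 15 min RT preincubation of 1.5 nM cruzain with compound, then 2 uM Z-FR-AMC added; kinetic AMC fluorescence, 60 s delta. Triton X-100 0.01%, pH 5.5.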
# Cruzain inh noDet = inhibitors of Trypanosoma cruzi cruzain without detergent. purified cruzain, Z-FR-AMC fluorescence, no detergent. Potency, µM, for inactives: max response, negative = inhibition, most hits filed as inhibitors. 2.3% of 200,000 active;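 further: plate controls were enzyme without inhibitor for no effect and buffer without enzyme for full effect; nearly all actives have a fitted effect of over 40% in size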
#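 Detergent-free condition (0.00005% Triton X-100) in acetate buffer pH 5.5 with DTT. 1.5 nM enzyme and compound were pre-mixed 15 min, then 2 uM Z-FR-AMC substrate added; reaction progress from fluorescence change between first and third reads (60 s).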
# Starred values were filed as active, the others as inactive; ? = inconclusive. In the library only some 2.5% were active in any assay of this set; here they are far more common. The call rests on the fitted dose curve; in most records, active means well fitted curve in the direction sought with a large enough effect; inconclusive means small, poorly fitted or top-dose-only effect, or another doubt; inactive means no such curve, though single readings can be large; an effect the other way counts as inactive or inconclusive. Potency means the concentration at half of the fitted maximal effect.
SMILES,Cruzain inh Det,Cruzain inh noDet
CCN(CC)C(=O)CSc1nc(-c2ccc(C)cc2)nc2c1Cc1c(CO)cnc(C)c1O2,-6%,?
O=C(Nc1ccc(Cl)cc1)[C@@H]1[C@@H]2C(=O)N(c3ccc4ccccc4c3)C(=O)[C@@H]2[C@H]2C=CC=NN21,-7%,16µM*
CC(NC(=O)C1CCN(C(=O)N2CCOc3ccc(Cl)cc32)CC1)c1ccccc1 (configuration not stated),-6%,6%
Cc1ccc(Cl)c2sc(NC(=O)CS(=O)(=O)c3ccc(Cl)cc3)nc12,-1%,-19%
O=C(C1CCCN(S(=O)(=O)c2cccs2)C1)N1CCN(c2cccc(Cl)c2)CC1 (configuration not stated),-8%,-16%
O=C(CSc1nc(O)cc(=O)[nH]1)Nc1ccc2c(c1)CCC2,-11%,16µM*
CCOC(=O)c1ccc(NC(=O)C2CCCN(c3ccc(Sc4ccc(C)cc4)nn3)C2)cc1 (configuration not stated),-5%,-9%
COc1cccc(Nc2nc(-c3sc(NC(=O)c4ccccc4)nc3C)cs2)c1,1%,?
CCOCCCn1c(=N)c(S(=O)(=O)c2ccc(C)cc2)cc2c(=O)n3ccccc3nc21,-7%,-8%
Cn1c(CCNC(=O)c2ccc(F)cc2)nc2ccccc21,11µM*,2.5µM*
CC(=O)c1ccc(NC(=O)COC(=O)c2c3c(nc4ccccc24)/C(=C\c2cccs2)CCC3)cc1,5%,7.9µM*
O=C1CC(=C2c3ccccc3-c3ccccc32)C(=O)N1CCCCN1CCN(c2ccccc2)CC1,-16%,16µM*
COc1ccc(/C=C/C(=O)Nc2cc(C)nn2-c2nc3ccccc3[nH]2)cc1,-29%,?
O=C(NCc1ccc(F)cc1)c1cc2c(s1)-c1ccccc1SC2,-12%,?
O=C(Nc1nnc(SCc2cc(=O)n3cc(Cl)ccc3n2)s1)c1cccc(F)c1,1%,4%
CC(C)=C[C@H]1[C@@H](C(=O)OCc2cc3c(cc2Cl)OCO3)C1(C)C,0%,-6%
OCCN1CCN(C(=S)c2ccc(Cl)c(Cl)c2)CC1,-28%,25µM*
O=C(Cc1csc(Nc2nc(=S)[nH]c3ccccc23)n1)NCc1ccccc1Cl,3%,?
CCCc1cc(=O)[nH]c(SCC(=O)c2cc(C)n(CCOC)c2C)n1,1%,6%
C=CCn1c(=O)n2ncnc2c2c3c(sc21)CCCC3,0%,-10%
Clc1ccc(Cl)c(Nc2ccnc(SCc3ccccc3)n2)c1,-6%,-12%
Cc1cccc(C(=O)Nc2ccc3oc(-c4ccncc4)nc3c2)c1,25µM*,?
Cn1c(=O)c2sccc2n2c(CCC(=O)NCc3ccccc3)nnc12,1%,4%
CCS(=O)(=O)N1CCC2(CC1)OC(=O)C(C)=C2C(=O)NCc1ccc(OC)c(OC)c1,0%,-26%
CCOC(=O)C1CCC(CN(Cc2c(Cl)cccc2Cl)S(=O)(=O)c2ccc(Cl)cc2)CC1 (configuration not stated),1%,3%
SMILES,Cruzain inh Det,Cruzain inh noDet
CCCOc1ccc(-c2nc(C#N)c(N3CCN(C)CC3)o2)cc1,1%,-9%
COc1ccc(CSc2nc3ccncc3n2CC(=O)Nc2cc(C)cc(C)c2)cc1,-20%,-20%
O=C(/C=C/c1ccc2ccccc2c1)c1ccoc1,6%,20µM*
CN(C)c1ccc(NC(=O)c2cn(-c3ccccc3)nc2-c2cccs2)cc1,-1%,?
COc1ccc(S(=O)(=O)Nc2ccc3c(c2)OCO3)cc1,2%,2%
COc1ccc(N=C2NC(=O)S/C2=C\c2ccc(N(C)C)cc2)cc1,-3%,?
O=C1NC(=O)c2c1c1c3ccccc3[nH]c1c1[nH]c3ccccc3c21,-1%,8.9µM*
CC(C)OC(=O)c1c(-c2ccccc2)c(-c2ccccc2)nn(C)c1=O,0%,4%
CC(=O)c1cccc(NC(=O)COc2ccccc2)c1,2%,-2%
Cc1cc(C)cc(OCC(=O)Nc2ccc(F)cc2)c1,0%,-19%
COc1ccc2cc(C(=O)NCc3ccc4c(c3)CCN4C(=O)c3ccc(F)cc3)[nH]c2c1,-1%,25µM*
NNc1nnc(-c2ccccc2)c(-c2ccccc2)n1,-2%,-15%
O=C(NCc1ccco1)c1cccc(NC(=O)c2ccccc2)c1,2%,7%
Cc1cc(Cc2cc(C)c(N)cc2N)c(N)cc1N,-3%,6%
C/C(=N\N=C1/NC(=O)C(C)S1)c1ccc([N+](=O)[O-])cc1 (configuration not stated),25µM*,16µM*
Cc1ccccc1C(=O)N1CCc2cc(-c3nc(NC(=O)Cc4ccc5c(c4)OCO5)sc3C)ccc21,-14%,3.2µM*
Cc1cccc(NC(=O)C2CCN(S(=O)(=O)c3ccc4[nH]c5c(c4c3)CCCCC5)CC2)c1,1%,13µM*
Cc1ccc(-c2nnc(Nc3cccc(Br)c3)c3ccccc23)cc1S(=O)(=O)N1CCN(C)CC1,1%,-4%
CCOc1ccc(C(=O)Nc2ccc(N3CCCC3)cc2)cc1,-15%,7.9µM*
O=C(c1ccc2c(c1)N(Cc1ccccc1)C(=O)c1ccccc1S2(=O)=O)N1CCN(c2ccccn2)CC1,2%,16%
COc1cccc(-n2c(SCc3cccc(C)c3)nc3c([nH]c4ccccc43)c2=O)c1,-1%,16µM*
c1ccc(-c2csc(Nc3ccc4c(c3)OCCO4)n2)cc1,-2%,?
CCCN(CCC)c1nc(N)c(C#N)c(CC#N)c1C#N,-6%,-15%
C=C[C@](C)(O)CCC1C(=C)CC(O)C2C(C)(C)CCCC12C (some centres not stated),-6%,?
C/C(=N/Nc1nc(-c2ccc(Cl)cc2)cs1)c1cccs1,?,4µM*
SMILES,Cruzain inh Det,Cruzain inh noDet
Cc1nc(NC(=O)CC(C)C)sc1-c1csc(Nc2ccc(Cl)cc2)n1,2%,13µM*
COc1cccc(NC(=O)C2C3CCC4C(CCC32)C4(Cl)Cl)c1 (configuration not stated),-7%,10%
CC(C)c1ccc(S(=O)(=O)/N=C2/C=C(Sc3ncn[nH]3)C(=O)c3ccccc32)cc1,-14%,13µM*
COc1ccccc1CNC(=O)Cn1c(=O)nc(-c2ccccc2)c2ccccc21,-2%,-4%
CC(C)(C)c1ccc(CN2N=Nc3ccccc3S2(=O)=O)cc1,-12%,?
O=C(NC1CCCCC1)c1ccc(CSc2nc3ccncc3n2Cc2ccccc2)cc1,-8%,19%
Cc1ccc(NC(=O)Cn2c(=O)oc3cc(S(=O)(=O)N4CCCCCC4)ccc32)cc1Cl,0%,-8%
Cc1ccc(/C=N/NC(=O)c2cc3c(ccc4ccccc43)o2)cc1[N+](=O)[O-],-2%,6.3µM*
O=C(CSc1nc2ccccc2n1Cc1ccc(F)c(Cl)c1)N1CCN(c2ccc(F)cc2)CC1,-3%,7%
Cc1cc(/C=C2\SC(=S)NC2=O)c(C)n1C1CC1,0%,16µM*
COc1ccc2nc(N/C(N)=N/C(=S)Nc3cccc(C)c3)nc(C)c2c1,-9%,?
Cc1cc(N)n2nc(-c3ccccc3)cc2n1,-4%,1%
Cc1ccc(NC(=S)NCc2ccc3[nH]c4c(c3c2)CCCC4)cc1,-12%,32µM*
COC(=O)c1scc(-c2ccc(C)cc2)c1S(=O)(=O)Nc1cc(C)ccc1OC,-9%,?
Cc1cnc(CNc2cc(-c3ccccc3CN(C)C)ncn2)cn1,-5%,-2%
CSc1cc2c(cc1C(F)(F)F)N(C(=O)Nc1cccnc1)CC2,1%,7.9µM*
CCOc1ccccc1C1C(C(=O)Nc2ccccc2)=C(C)Nc2nc(SCC(=O)c3ccc(C)cc3)nn21 (configuration not stated),3%,1%
OCCCNC(=S)Nc1ccc2nc(-c3ccccn3)c(-c3ccccn3)nc2c1,-4%,-13%
